Records with an inconclusive call do not appear. Calls of active or inactive are those of the source. The call rests on the fitted dose curve; in most records, active means well fitted cell-killing curve with a large enough effect; inconclusive means small, poorly fitted or top-dose-only effect, or effect the other way; inactive means no such curve, though single readings can be large or run the other way.
Assay: Viability qHTS for spleen associated tyrosine kinase inhibitor (SYKi) drug resistant MV4-11 cells (AID 1963824); further: nearly all actives have a fitted effect of over 35% in size
Settings: SYKi-resistant MV4-11 viability, CellTiter-Glo, 72 h; series mostly up to 45 µM
Procedure, shortened: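 SYK inhibitor-resistant MV4-11 AML cells, 500 per well, added to predispensed compounds and incubated 72 hr at 37 C, 5% CO2. Viability measured by CellTiter-Glo luminescence after 10 min at room temperature.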
Potency means the concentration at half of the fitted maximal effect.

| Structure (SMILES) | Potency | viability, % of control |
| --- | --- | --- |
| Nc1ccc(Sc2ccc(N)cc2)cc1 | 43.3 µM (active) | – |
| CC(C)(O)/C=C/C(=O)[C@](C)(O)[C@H]1[C@H](O)C[C@@]2(C)[C@@H]3CC=C4[C@@H](C=C(O)C(=O)C4(C)C)[C@]3(C)C(=O)C[C@]12C | 0.0376 µM (active) | – |
| C/C=C1/CN2CC[C@]34C(=Nc5ccccc53)[C@@H]2C[C@@H]1[C@H]4C(=O)OC | 2.27 µM (active) | – |
| C1=C(c2cnc[nH]2)c2ccsc2CC1 | inactive | – |
| CC(C)[C@@H](CN1CC[C@@](C)(c2cccc(O)c2)[C@@H](C)C1)NC(=O)[C@H]1Cc2ccc(O)cc2CN1 | 16.4 µM (active) | – |
| COCC1OC(=O)c2coc3c2C1(C)C1=C(C3=O)C2CCC(=O)C2(C)CC1OC(C)=O (stereo not drawn) | 2.06 µM (active) | – |
| Cc1cccc(NC(=O)N[C@H]2CN(C)c3ccccc3C(c3ccccc3)=N2)c1 | 16.4 µM (active) | – |
| COc1cc2c(cc1O)C1(C)CCC(O)C(C)(C)C1CC2=O (stereo not drawn) | inactive | – |
| C[C@]12CC[C@@H](O[C@@H]3O[C@H](CO)[C@@H](O)[C@H](O)[C@H]3O)C[C@@]1(O)CCC1C2CC[C@]2(C)[C@@H](C3=CC(=O)OC3)CC[C@]12O (stereo partly drawn) | 0.0632 µM (active) | – |
| C[C@]12CC[C@H](O)C[C@H]1CC[C@@H]1[C@@H]2[C@H](O)C[C@]2(C)[C@@H](c3ccc(=O)oc3)CC[C@]12O | 0.0146 µM (active) | – |
| CN1CCc2cc3c(cc2[C@H]1[C@@H]1OC(=O)c2c1ccc1c2OCO1)OCO3 | 6.51 µM (active) | – |
| C/C=C(\C)C(=O)OC1CC2C(C)(C)OC(=O)CC(OC(C)=O)C2(C)C2CC(OC(=O)C(C)C)C3(C)C(c4ccoc4)CC4OC43C12C (stereo not drawn) | inactive | – |
| CCCCn1cc(C(=O)c2cccc3ccccc23)c2ccccc21 | 18.4 µM (active) | – |
| CC1=CC2(O)/C=C/C(C)(O)C(O)C(O)/C=C/C(=O)OC23C(=O)NC(CC(C)C)C3C1C (stereo not drawn) | inactive | – |
| COC[C@]12CN(C)C3C4[C@H](OC)[C@H]1C3(C(OC)C[C@H]2O)[C@H]1C[C@@]2(O)[C@H](OC(=O)c3ccccc3)[C@@H]1[C@]4(O)[C@@H](O)[C@@H]2OC (stereo partly drawn) | inactive | – |
| CN1C(=O)[C@@H](Cc2c[nH]c3ccccc23)N=C(c2ccccc2F)c2ccccc21 | 20.6 µM (active) | – |
| CCc1c(C(=O)C(N)=O)c2c(OCC(=O)OC)cccc2n1Cc1ccccc1 | 2.31 µM (active) | – |
| C[C@]12CC[C@H]3[C@@H](CCC4=C/C(=N/OCC(=O)O)CC[C@@]43C)[C@@H]1CC[C@@H]2O | inactive | – |
| CN(C)[C@@H]1C(=O)C(C(N)=O)=C(O)[C@@]2(O)C(=O)C3=C(O)c4c(O)ccc(Cl)c4[C@@](C)(O)C3C[C@@H]12 (stereo partly drawn) | inactive | – |
| ClC1=C(Cl)[C@]2(Cl)[C@@H]3[C@@H]4C[C@@H]([C@H]5O[C@@H]45)[C@@H]3[C@@]1(Cl)C2(Cl)Cl | 30.6 µM (active) | – |
| CC(CCc1ccc(O)cc1)O[C@@H]1O[C@H](CO[C@H]2OC[C@](O)(CO)[C@H]2O)[C@@H](O)[C@H](O)[C@H]1O (stereo partly drawn) | inactive | – |
| O=C1NC(=O)c2c1c1c3ccccc3n3c1c1c2c2ccccc2n1C1CCC3O1 | 0.0164 µM (active) | – |
| C=C1[C@@H](O)[C@]2(O)OC[C@]34C2[C@]2(C)C(C[C@H]3OC(=O)[C@H](O)[C@@]14O)C(C)=CC(=O)[C@H]2O (stereo partly drawn) | 3.17 µM (active) | – |
| C/C=C(\C)C(=O)O[C@H]1[C@H](OC(C)=O)[C@]2(CO)[C@H](O)[C@H](O)[C@]3(C)C(=CCC4[C@@]5(C)CC[C@H](O[C@@H]6O[C@H](C(=O)O)[C@@H](O)[C@H](O[C@@H]7OC[C@H](O)[C@H](O[C@@H]8OC[C@H](O)[C@H](O)[C@H]8O)[C@H]7O)[C@H]6O[C@@H]6O[C@H](CO)[C@@H](O)[C@H](O)[C@H]6O)C(C)(C)C5CC[C@]43C)[C@@H]2CC1(C)C (stereo partly drawn) | – | 68.2% [at 9.25 µM] (inactive) |
| COC(=O)C1=COC(C)C2CN3CCC4(C(=O)Nc5ccccc54)C3CC12 (stereo not drawn) | 14.3 µM (active) | – |
| Cc1sc2c(c1C)C(c1ccc(Cl)cc1)=NC(CC(=O)OC(C)(C)C)c1nnc(C)n1-2 (stereo not drawn) | 0.116 µM (active) | – |
| C[C@H]1O[C@@H](O[C@H]2CC[C@]3(CO)C4CC[C@]5(C)[C@@H](C6=CC(=O)OC6)CC[C@]5(O)[C@@H]4CC[C@H]3C2)[C@H](O)[C@H](O)[C@@H]1O[C@@H]1O[C@H](CO)[C@@H](O)[C@H](O)[C@H]1O (stereo partly drawn) | 0.544 µM (active) | – |
| COC1CC(O[C@H]2CC[C@@]3(C)C(=CCC4C3C(O)[C@@H](O)[C@]3(C)[C@@H](C(C)=O)CC[C@]43O)C2)OC(C)C1OC1CC(OC)C(OC2OC(C)C(O)C(O)C2O)C(C)O1 (stereo partly drawn) | – | 103% [at 9.25 µM] (inactive) |
